Inconclusive results are not listed. Activity calls are given as the source filed them. The calls were made as follows, unless noted: active = hit-call score of the fitted dose curve at least 0.9, where 1 is the maximum; inconclusive = response in the unintended direction; inactive = score below 0.9.
Key:
[1] = target: Thyroid hormone receptor alpha (Rattus norvegicus) + Thyroid hormone receptor beta (Rattus norvegicus) (UniProt P18113+P63059); experiment: TOX21_TR_LUC_GH3_Antagonist_Followup: Tox21 GH3 Thyroid Hormone Receptor Antagonism Luciferase Follow-Up Assay (AID 2283942)
Summary of the method: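 Loss of T3-driven (1.0 nM final) reporter activity in GH3 cells was read by ONE-Glo luminescence after 24 h incubation at 37C; 15-point compound series spanned 92 uM to 5nM final, 1,500 cells/well.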

THRA (gene 7067) [2] = target: THRA (gene 7067) (UniProt P10827); experiment: TOX21_TRA_COA_Antagonist_Followup_ratio: Tox21 Thyroid Hormone Receptor alpha Antagonism through Coactivator Recruitment Follow-Up Assay, Ratio (AID 2283953)
Chain of THRA (gene 7067) (P10827 whole entry, looked up, the tested form may be a part): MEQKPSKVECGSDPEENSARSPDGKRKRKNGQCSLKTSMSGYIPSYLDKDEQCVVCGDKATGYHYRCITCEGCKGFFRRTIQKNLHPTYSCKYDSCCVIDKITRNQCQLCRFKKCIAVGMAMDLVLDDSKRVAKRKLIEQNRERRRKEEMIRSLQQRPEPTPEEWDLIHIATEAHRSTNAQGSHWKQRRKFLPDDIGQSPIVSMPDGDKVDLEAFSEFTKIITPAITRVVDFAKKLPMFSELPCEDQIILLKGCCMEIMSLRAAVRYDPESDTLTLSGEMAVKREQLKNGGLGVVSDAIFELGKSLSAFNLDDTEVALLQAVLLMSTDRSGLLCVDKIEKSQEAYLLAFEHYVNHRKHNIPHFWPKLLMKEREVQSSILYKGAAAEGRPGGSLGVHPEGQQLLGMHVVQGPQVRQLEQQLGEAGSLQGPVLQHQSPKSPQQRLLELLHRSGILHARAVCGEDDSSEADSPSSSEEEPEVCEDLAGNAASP
Summary of the method: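 We measured antagonism of T3-type coactivator recruitment using a TR-FRET ratio (emission 520 and 495 nm) between a Tb-labelled anti-GST antibody on TRα LBD (2.5 nM) and SRC-2 peptide (200 nM). Activity was scaled between DMSO and T3 wells.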

THRB (gene 7068) [3] = target: THRB (gene 7068) (UniProt P10828); experiment: TOX21_TRB_BLA_Antagonist_Followup_ratio: Tox21 Thyroid Hormone Receptor beta Antagonism Beta-lactamase (BLA) Follow-Up Assay, Ratio (AID 2283958)
Chain of THRB (gene 7068) (P10828 whole entry, looked up, the tested form may be a part): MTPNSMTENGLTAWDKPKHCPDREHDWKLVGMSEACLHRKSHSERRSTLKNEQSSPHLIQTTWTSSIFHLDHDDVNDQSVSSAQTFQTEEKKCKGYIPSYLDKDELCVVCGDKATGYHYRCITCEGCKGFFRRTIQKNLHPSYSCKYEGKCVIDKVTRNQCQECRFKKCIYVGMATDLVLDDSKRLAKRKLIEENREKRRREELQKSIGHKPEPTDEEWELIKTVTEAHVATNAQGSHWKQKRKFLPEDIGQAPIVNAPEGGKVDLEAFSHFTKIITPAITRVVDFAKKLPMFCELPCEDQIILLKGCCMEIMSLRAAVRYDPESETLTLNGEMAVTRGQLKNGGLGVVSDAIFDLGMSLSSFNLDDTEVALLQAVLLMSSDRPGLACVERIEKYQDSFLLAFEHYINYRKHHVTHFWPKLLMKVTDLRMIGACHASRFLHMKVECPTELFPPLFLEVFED
Description: The GeneBLAzer TRb-UAS-bla HEK293T assay kit for human TRb (ThermoFisherScientific Catalog No. K1684) was used as a secondary assay for specificity (TRb-bla).This assay contained the ligand-binding domain (LBD) of the human TRb fused to the DNA-binding domain of GAL4 stably integrated in the GeneBLAzer UAS-bla HEK293Tcell line. The reporter gene, b-lactamase, is under the transcriptional control of a UAS that binds the GAL4 DNA-binding domain. A cell viability assay was run in parallel for these cells as well using the CellTiter-Glo viability assay kit.TOX21_TRB_BLA_Antagonist_Followup_ratio is an assay readout measuring reporter gene via receptor activity and designed using inducible reporter (beta lactamase induction) detected with GAL4 b-lactamase reporter gene. The signal is derived from the ratio of cleaved (ch2) to uncleaved (ch1) reporter gene substrate used as the measure of target activity.Data from the assay component TOX21_TRB_BLA_Antagonist_Followup_ratio was analyzed into 1 assay endpoint. This assay endpoint, TOX21_TRB_BLA_Antagonist_Followup_ratio, was analyzed in the positive analysis fitting direction relative to DMSO as the negative control and baseline of activity. Using a type of inducible reporter, loss-of-signal activity can be used to understand changes in the reporter gene as they relate to the gene THRB. […]

THRB (gene 7068) [4] = target: THRB (gene 7068) (UniProt P10828); experiment: TOX21_TRB_COA_Antagonist_Followup_ratio: Tox21 Thyroid Hormone Receptor beta Antagonism through Coactivator Recruitment Follow-Up Assay, Ratio (AID 2283967)
Summary of the method: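 Coactivator recruitment to the GST-tagged TRb ligand-binding domain (5.0 nM) was read as the 520/495 nm TR-FRET ratio, using 200 nM fluorescein SRC-2 peptide and 2 nM terbium anti-GST. Scaled between DMSO and T3 wells; loss of signal fitted.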

[5] = TOX21_TRB_BLA_Antagonist_Followup_viability: Viability Assessment in the Tox21 Thyroid Hormone Receptor beta Antagonism Beta-lactamase (BLA) Follow-Up Assay (AID 2283961)
Summary of the method: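 Viability read as CellTiter-Glo ATP luminescence (loss of signal = cytotoxicity) in the same plates as the TRβ-bla readout. TRβ-LBD/GAL4 UAS-bla HEK293T cells were exposed to compounds, 11 concentrations in triplicate, for 18 h at 37C/5% CO2.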

THRA (gene 7067) [6] = target: THRA (gene 7067) (UniProt P10827); experiment: TOX21_TRA_COA_Agonist_Followup_ratio: Tox21 Thyroid Hormone Receptor alpha Agonism through Coactivator Recruitment Follow-Up Assay, Ratio (AID 2283948; active = hit-call score of the fitted dose curve at least 0.9, where 1 is the maximum; inactive = score below 0.9)
Description: TOX21_TRa_COA_Agonist_Followup is a secondary assay for specificity for the TOX21_TR_GH3_LUC_Agonist assay. The LanthaScreen TR-FRET TR coactivator assay kits were used to determine TR activity in a cell-free functional assay. A time-resolved fluorescence resonance energy transfer (TR-FRET) signal was indicative of coactivator (SRC-2) recruitment.TOX21_TRA_COA_Agonist_Followup_ratio is assay component calculated in the TOX21_TRA_COA_Agonist_Followup assay. The TR-FRET ratio of acceptor emission (ch2) to donor emission (ch1) is indicative of the resonance energy transfer to the fluorescein tag on the coactivator peptide following recruitment to the receptor.Data from the assay component TOX21_TRA_COA_Agonist_Followup_ratio was analyzed into 1 assay endpoint. This assay endpoint, TOX21_TRA_COA_Agonist_Followup_ratio, was analyzed in the positive analysis fitting direction relative to DMSO as the negative control and baseline of activity. Using a type of inducible reporter, gain-of-signal activity can be used to understand changes in the reporter gene as they relate to the gene THRA. Furthermore, this assay endpoint can be referred to as a primary readout, because this assay has produced multiple assay endpoints and this ratio serves a reporter gene function to understand target activity. […]

[7] = TOX21_TRB_BLA_Agonist_Followup_viability: Viability Assessment in the Tox21 Thyroid Hormone Receptor beta Agonism Beta-lactamase (BLA) Follow-Up Assay (AID 2283956)
Summary of the method: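 Viability was read as CellTiter-Glo luminescence in the same wells as the TRb-bla agonist read-out. HEK293T GAL4-TRb LBD cells were treated for 18 h (37C, 5% CO2) at 11 concentrations in triplicate. Fits were bidirectional versus DMSO baseline.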

THRB (gene 7068) [8] = target: THRB (gene 7068) (UniProt P10828); experiment: TOX21_TRB_COA_Agonist_Followup_ratio: Tox21 Thyroid Hormone Receptor beta Agonism through Coactivator Recruitment Follow-Up Assay, Ratio (AID 2283963; active = hit-call score of the fitted dose curve at least 0.9, where 1 is the maximum; inactive = score below 0.9)
Summary of the method: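 Agonism is measured as coactivator recruitment in a purified-protein TR-FRET format, using GST-TRβ LBD at 5.0 nM, fluorescein-SRC-2 peptide at 200 nM and Tb-labeled anti-GST antibody at 2 nM. Values are 520:495 nm ratios relative to DMSO (0%) and T3 (100%).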

[9] = target: Retinoic acid receptor RXR-alpha (Homo sapiens) (UniProt P19793); experiment: TOX21_TR_RXR_BLA_Agonist_Followup_ratio: Tox21 Thyroid Hormone Receptor beta Retinoid X Receptor alpha (RXRa) Agonism Beta-lactamase (BLA) Follow-Up Assay, Ratio (AID 2283968)
Chain of Retinoic acid receptor RXR-alpha (Homo sapiens) (P19793 whole entry, looked up, the tested form may be a part): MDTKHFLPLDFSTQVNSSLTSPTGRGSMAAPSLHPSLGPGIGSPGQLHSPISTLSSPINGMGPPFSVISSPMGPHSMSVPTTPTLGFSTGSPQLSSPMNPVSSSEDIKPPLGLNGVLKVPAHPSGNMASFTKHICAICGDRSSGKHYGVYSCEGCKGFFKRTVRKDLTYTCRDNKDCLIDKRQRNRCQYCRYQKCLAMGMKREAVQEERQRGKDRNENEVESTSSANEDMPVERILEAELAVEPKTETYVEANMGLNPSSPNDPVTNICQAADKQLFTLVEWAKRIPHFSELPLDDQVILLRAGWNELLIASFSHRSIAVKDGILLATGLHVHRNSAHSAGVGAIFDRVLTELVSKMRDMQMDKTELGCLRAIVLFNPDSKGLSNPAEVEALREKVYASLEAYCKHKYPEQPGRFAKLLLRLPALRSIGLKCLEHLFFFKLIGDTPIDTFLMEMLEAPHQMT
Description: GeneBLAzer RXRa-UAS-bla HEK293T assay (RXRa-bla) (ThermoFisherScientific Catalog No. K1697) was run in qHTS 1536 well format as a secondary assay for specificity of response in the TOX21_TR_GH3_LUC_Agonist assay.TOX21_TR_RXR_BLA_Agonist_Followup_ratio is an assay readout measuring reporter gene via receptor activity and designed using inducible reporter (beta lactamase induction) detected with GAL4 b-lactamase reporter gene. The signal is derived from the ratio of cleaved (ch2) to uncleaved (ch1) reporter gene substrate used as the measure of target activity.Data from the assay component TOX21_TR_RXR_BLA_Agonist_Followup_ratio was analyzed into 1 assay endpoint. This assay endpoint, TOX21_TR_RXR_BLA_Agonist_Followup_ratio, was analyzed in the positive analysis fitting direction relative to DMSO as the negative control and baseline of activity. […] Furthermore, this assay endpoint can be referred to as a primary readout, because this assay has produced multiple assay endpoints and this ratio serves a reporter gene function to understand target activity. […]
After5-h incubation at 37C/5% CO2 for cell attachment, 23 nL of follow-up compounds dissolved in DMSO, 11 concentrations in triplicate, and the positive control (9-cis retinoic acid) were transferred to the assay plates using a Pintool station. […] Data were expressed as the ratio of 460:530 nm.

[10] = TOX21_TR_RXR_BLA_Agonist_Followup_viability: Viability Assessment in the Tox21 Thyroid Hormone Receptor beta Retinoid X Receptor alpha (RXRa) Agonism Beta-lactamase (BLA) Follow-Up Assay (AID 2283970)
Summary of the method: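 CellTiter-Glo ATP quantitation as viability read-out in RXRa-bla HEK293T cells (2,500/well, charcoal-stripped 2% FBS medium), 16h compound incubation at 37C. Loss of signal versus DMSO taken as cytotoxicity, analyzed by bidirectional curve fitting.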

Measured: AC50

C[C@]12CCC(=O)C=C1CC[C@@H]1[C@@H]2CC[C@@]2(C)[C@H]1CC[C@]2(C)O
inactive: [1] | THRA (gene 7067) [2] | THRB (gene 7068) [3] | THRB (gene 7068) [4]

CO/C=C(/C(=O)OC)c1ccccc1COc1cccc(C(F)(F)F)n1
active: [1] 2.06 µM
inactive: THRA (gene 7067) [2] | THRB (gene 7068) [3] | [5] | THRB (gene 7068) [4]

Cc1cc(O)ccc1Cl
inactive: THRA (gene 7067) [6] | [7] | THRB (gene 7068) [8] | [9] | [10]
